This passage reports viability results from PubChem BioAssay.

Records with an inconclusive call do not appear. A number with no mark means an inactive call.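 How the source made its calls: active means viability at or below 27.92% in each of two runs, the all-compound median minus 4 SD; inconclusive means no clear call, values can overlap the other calls; inactive means the rest.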

The experiment in a line: viability of PTEN-null HCT116 cells – cell-based, HCT116 clonal line, CellTiter-Glo, pilot screen (AID 824).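 Further: 0% = 20 µM Hyamine control and 100% = vehicle cell control.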 As to conditions: HCT116 PTEN-deleted viability, 60 h, at 10 µM, stronger effect = lower value. On the technique in general: Cellular ATP, detected with luciferase, serves as a proxy for viable cell number.
What is called viability is a read-out of living cells in per cent, often relative to untreated cells. On to `CC(C)(O)C#Cc1ccc(C(=O)N2CCN(C(=O)c3ccco3)CC2)cc1`, for which the viability is 99.8%.

For `COC(=O)C1=C(C)Nc2nnnn2C1c1ccc(Cl)cc1Cl` (stereo not given), the viability is 91.5%.

Turning to `CC(NC(=O)C1CC1)C(c1cccs1)N1CCN(c2ccccc2)CC1` (stereo not given), the viability was 93.2%.

In the case of `O=C(Nc1c(C(=O)NCc2ccco2)cnn1-c1ccccc1)c1ccc(F)cc1`, the viability is 96.8%.

In the case of `COc1ccc(-n2c(Cc3cccn3C)nnc2SCC(=O)Nc2cccc(Cl)c2)cc1`, the viability was 62.4%.

For `CCOC(=O)N1CCN(C(=O)c2ccc3nc4ccsc4c(=O)n3c2)CC1`, the viability is 101%.

As for `CCC(C)C(=O)Nc1nc2c(s1)C(=O)CC(C)(C)C2` (stereo not given), the viability is 97.5%.

On to `COc1cc2c(cc1OC)CN(C(=O)CSc1nc3[nH]ncc3c(=O)n1-c1ccccc1)CC2`, for which the viability is 90.9%.

For the molecule `CC(NC(=O)c1cc2c(=O)n(C)c3ccccc3c2n1C)c1ccc2c(c1)OCCO2` (stereo not given), the viability was 58.2%.

On to `O=C(C1CCCN1S(=O)(=O)c1cccc2cccnc12)N1CCn2c1nc1ccccc12` (stereo not given), for which the viability is 101%.

Take `CCn1c(SCC(=O)Nc2cc(C)ccc2C)nc2c(c1=O)SC(C)C2` (stereo not given): the viability was 91.5%.

Consider `CCOC(=O)c1sc2nc(NC(=O)COc3ccccc3)sc2c1C`, for which the viability was 98.4%.

With `Cc1ccc(-n2ncc3c(N4CCCC(C)C4)ncnc32)c(C)c1` (stereo not given), the viability was 80.4%.

As to `O=C(O)C1C2C=CC3(CN(C4CCCC4)C(=O)C13)O2` (stereo not given), the viability was 95.5%.

Consider `CCCCSc1nc2c(cnn2-c2ccc(F)cc2)c(=O)[nH]1`, for which the viability was 93.7%.
